Assay outcomes deposited in PubChem BioAssay by University of Kansas High Throughput Screening Laboratory.
Pf apPOL block: Pf-apPOL DNA polymerase inhibition; Recombinant Pf-apPOL, molecular beacon fluorescence, 1.5 h; inhibition, % at 10 µM; actives 0.25% (n = 210,000); AID 1794808
mHTT CaM bind: disrupts binding of mutant huntingtin to calmodulin; P42858; AlphaScreen His-mHTT/GST-CaM binding, luminescence; inhibition, % at 15 µM; actives 3.6% (n = 190,000); AID 1671202
Numbers stand for hits; . = inactive; / = no result shown; ! = not active in a repeat. Rows were chosen to be rich in hits. Some 3.6% of all compounds tested hit in one or more screens of this group. Cut-off read from the data, not from the text of the source: active = inhibition above about 50%; inactive = the rest.

SMILES	Pf apPOL block	mHTT CaM bind
CC(=O)C1=C(C)NC(SCC(=O)c2ccc([N+](=O)[O-])cc2)=C(C#N)C1c1ccccc1Cl (configuration not stated)	.	61
COc1cc(NS(=O)(=O)c2ccc3[nH]c4c(c3c2)CCCC4)cc(OC)c1OC	.	83
CN(C)c1ncncc1N1CCC(C(=O)NCCCN2CCCC2=O)CC1	.	.
COc1ccc(C2=NN(C(C)=O)C(c3ccc(Cl)cc3)C2)cc1 (configuration not stated)	.	/
Cc1ccc(NC(=O)NC2CCN(C(=O)C3CC3)C2)cc1 (configuration not stated)	.	.
COCC(=O)Nc1c(-c2ccc(OC)cc2)nc2ccccn12	.	.
COCCCNC(=O)c1ccc(C(C)C)cc1	.	.
CCOc1ccccc1NS(=O)(=O)c1ccc2[nH]c3c(c2c1)CCCCC3	.	.
Cc1ccc(NC(=O)CCCNS(=O)(=O)c2cccs2)cc1F	.	.
CNC1(C)CCS(=O)(=O)C1 (configuration not stated)	.	.
CN(CC(=O)Nc1cccc(Cl)c1)S(=O)(=O)c1ccc2[nH]c3c(c2c1)CCCC3	.	55
Cc1ccc(OCC(=O)N2CCCC2c2nc(-c3cccc(C)c3)no2)cc1 (configuration not stated)	.	80
CCN(CC)C(=O)CC(c1ccc(N(C)C)cc1)c1c(OC)cc(OC)c2c(-c3ccccc3)cc(=O)oc12 (configuration not stated)	.	.
O=C(c1cccc(Br)c1)N1CCC(n2c(-c3ccoc3)nc3cccnc32)C1 (configuration not stated)	.	55
COc1ccc(-c2nnc(NC(=O)c3ccc(OC)c(OC)c3)o2)cc1	.	50
O=c1/c(=C/c2cn(-c3ccccc3)nc2-c2cccs2)sc2nc(-c3ccncc3)nn12	.	.
COC(=O)C1=CCC23CCC(C(C)(C=CC=C(C)C(=O)O)OC2=O)C3(OC(C)=O)CC1 (configuration not stated)	.	/
O=[N+]([O-])c1cccc(Cl)c1N1CCN(c2ccc([N+](=O)[O-])c3cccnc23)CC1	.	.
O=C(c1cccs1)N(Cc1ccc(Br)cc1)c1ccc(F)cc1	.	/
CCN(C)c1ccc(/C=C(\C#N)c2[nH]nc(N)c2C#N)cc1	.	.
Cc1ccnc(NC(c2cc(C)ccc2O)c2ccc3cccnc3c2O)c1 (configuration not stated)	.	99.0
CCN(CC)C1C(=O)Nc2ccc(Br)cc2C1c1ccccc1Cl (configuration not stated)	.	94.0
COc1ccc(Cl)cc1NC(=O)CSc1nccn1-c1cccc(C)c1C	.	56
COc1ccc(C2=NN(C(C)=O)C(c3cc4ccc(OC)cc4nc3Cl)C2)cc1 (configuration not stated)	.	.
O=C(Nc1ccc(Cl)cc1F)c1cc(S(=O)(=O)N2CCc3ccccc32)ccc1F	.	.
SMILES	Pf apPOL block	mHTT CaM bind
COc1ccc(C(C2C(=O)CC(C)(C)CC2=O)C2C(=O)CC(C)(C)CC2=O)cc1OC	.	.
CC12CC3(C)CC(C)(C1)CC(C(=O)Nc1ccc(C45CC6CC(CC(C6)C4)C5)cc1)(C2)C3	.	.
CCOc1cc(CNc2ccc3c(c2)CCC3)ccc1O	.	51
CCc1cccc(OCC(=O)NC2CCCCC2)c1	.	.
O=C(O)CCC(=O)Nc1ccccc1Br	.	.
CCOc1ccc(C(=O)N2CCCC3(C2)Nc2ccccc2NC3=NCCOC)cc1 (configuration not stated)	.	.
N#C/C(=C\c1ccc(-c2ccc(Cl)cc2)o1)c1nn(CCO)c(N)c1C#N	.	54
COc1cc2c(cc1OC)CN(C(=O)CSc1nnc3cc(C)c4ccccc4n13)CC2	.	.
Cc1cc(C2C(C#N)=C(N)N(c3cccnc3)C3=C2C(=O)CC(c2ccccc2)C3)c(C)s1 (configuration not stated)	.	58
N#C/C(=C\c1ccc(Br)cc1)c1nc(-c2ccc([N+](=O)[O-])cc2)cs1	.	.
Cc1ccc(C)c(CN2C(=O)NC3(CCN(C(=O)c4ccccc4)CC3)C2=O)c1	.	.
CC(C)C(C(=O)Nc1cccc(C(F)(F)F)c1)N1C(=O)c2ccccc2C1=O (configuration not stated)	.	.
CCCCN(C)C(=O)CCC1CCCN(C(=O)Nc2ccc(C)cc2)C1 (configuration not stated)	.	.
COc1ccc(Cl)cc1NC(=O)N1CCN(CCc2ccccc2)CC1	.	/
CCN1C(=O)c2cccc3c(NC(=O)Nc4cccc(Cl)c4)ccc1c23	.	.
O=C(Nc1nc(-c2ccccn2)cs1)c1nc2ccccc2s1	.	100.0
COc1cccc(C2C(=O)N(C3CCC(C)CC3)CC(=O)N2Cc2ccccc2Cl)c1OC (configuration not stated)	.	.
COc1cccc(N2CCN(c3ncc4c(n3)CCN(Cc3cccc(F)c3)C4)CC2)c1	.	58
Nc1c(Br)cc(O)c2c1C(=O)c1ccccc1C2=O	.	83
Oc1c(Cl)cc(Cl)cc1C=NNC(=S)NCC1CCCO1 (configuration not stated)	70	/
